Experiment [1] deals with DLD1. Put plainly: cell viability (CellTiter-Glo) relative to plate median (fraction of plate median); higher = more viable cells. The note with it: 5 µM; treatment time 24 h; reporter: 7TFP. Summed up:
(§1)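 Colorectal cancer cell lines stably transduced with lentiviral TCF/Wnt firefly luciferase reporters (7TFP or TCF4/Wnt) were seeded in 384-well plates. 24 h later they received library compounds at a final 5 µM for 24 h. Parallel plates were read for firefly luciferase or CellTiterGlo luminescence on a Tecan F500 reader. Each well's signal was normalised to the plate median (webcellHTS2, additive, no log transformation), and the mean of two independent replicates is reported.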
Background: Cellular ATP, detected with luciferase, serves as a proxy for viable cell number.

The test system of the next experiment is HCT116. The experiment is described as above. The settings on record: 5 µM; treatment time 24 h; reporter: TCF4/Wnt. The gist of the method: as §1
The test system of experiment [2] is SW480. The experiment is described as above. The settings on record: 5 µM; treatment time 24 h; reporter: 7TFP. The gist of the method:
as §1

The subject of experiment [3] is DLD1. Put plainly: TCF/Wnt firefly luciferase reporter signal relative to plate median (fraction of plate median); higher = higher Wnt reporter signal. The settings on record: 5 µM; treatment time 24 h; reporter: 7TFP. The gist of the method:
as §1
A general note: In a reporter assay the amount or activity of a reporter protein is the signal.

The test system of experiment [4] is SW480. Described as above. The settings on record: 5 µM; treatment time 24 h; reporter: 7TFP. Summed up: as §1

± gives the standard deviation of the averaged measurements.

As to `CC(N)CCCC(C)(C)O` (stereo not given), the cell viability in the experiment on DLD1 [1] was 1.01 ± 0.092; in the experiment with HCT116, 0.955 ± 0.078; in the experiment with SW480 [2] it was 0.933 ± 0.022. Also, the “TCF/Wnt firefly luciferase reporter signal” value in the experiment with DLD1 [3] is 1.03 ± 0.021; in the experiment on SW480 [4] it was 1.04 ± 0.035.

For `C=C1CC[C@H](O)C/C1=C/C=C1\CCC[C@]2(C)[C@@H]([C@H](C)CCCC(C)C)CC[C@@H]12`, the cell viability with DLD1 [1] amounted to 1.025 ± 0.0071; in the experiment on HCT116 it was 0.969 ± 0.044; in the experiment with SW480 [2] it was 0.97 ± 0.057. Further, the figures for the “TCF/Wnt firefly luciferase reporter signal” value in the experiment on DLD1 [3] and with SW480 [4] were 0.84 ± 0.04 and 0.882 ± 0.054, respectively.

With `CC(C)=CCc1c2c(c3occ(-c4ccc(O)c(O)c4)c(=O)c3c1O)C=CC(C)(C)O2`, the results for the cell viability in the experiment on DLD1 [1], in the experiment with HCT116 and with SW480 [2] were 0.997 ± 0.033, 1.04 ± 0.067 and 1.03 ± 0.028, respectively. The “TCF/Wnt firefly luciferase reporter signal” value with DLD1 [3] stood at 0.996 ± 0.077; with SW480 [4], 1.02 ± 0.021.

For the molecule `C[C@@H]1CC[C@H]2[C@](C)(CO)[C@@H](O)CC[C@]2(C)[C@@]12CC[C@@](CO)(CCO)O2`, the cell viability in the experiment with DLD1 [1] worked out at 0.994 ± 0.052; with HCT116, 1.02 ± 0.049; in the experiment with SW480 [2], 0.9945 ± 0.0078. Besides, the “TCF/Wnt firefly luciferase reporter signal” value with DLD1 [3] came out at 1.01 ± 0.043; with SW480 [4], 1.02 ± 0.014.

`Cc1cc(O)c2c(c1)C(=O)c1cccc(O)c1C2=O`: the cell viability in the experiment on DLD1 [1] was found to be 0.921 ± 0.04; with HCT116, 1.07 ± 0.21; in the experiment with SW480 [2] it was 0.936 ± 0.013. The “TCF/Wnt firefly luciferase reporter signal” value in the experiment on DLD1 [3] is 0.893 ± 0.15; in the experiment on SW480 [4], 0.934 ± 0.042.

For the molecule `O=C(O[C@@H]1Cc2c(O)cc(O)cc2O[C@@H]1c1cc(O)c(O)c(O)c1-c1c([C@H]2Oc3cc(O)cc(O)c3C[C@H]2OC(=O)c2cc(O)c(O)c(O)c2)cc(O)c(O)c1O)c1cc(O)c(O)c(O)c1`, the figures for the cell viability in the experiment with DLD1 [1], with HCT116 and with SW480 [2] were 1.08 ± 0.05, 1.15 ± 0.12 and 1.035 ± 0.0071, respectively. Further, the “TCF/Wnt firefly luciferase reporter signal” value in the experiment with DLD1 [3] is 1.03 ± 0.11; with SW480 [4], 1.01 ± 0.047.

For `OCCN1CCN(CCCN2c3ccccc3Sc3ccc(C(F)(F)F)cc32)CC1`, the cell viability with DLD1 [1] was found to be 0.902 ± 0.082; with HCT116, 0.973 ± 0.019; in the experiment with SW480 [2] it was 1.05 ± 0.09. The “TCF/Wnt firefly luciferase reporter signal” value with DLD1 [3] amounted to 0.927 ± 0.12; in the experiment with SW480 [4] it was 1.04 ± 0.1.

Consider `CC(C)(C)NC[C@H](O)c1ccc(O)c(CO)c1`, for which the cell viability in the experiment on DLD1 [1] turned out to be 1.01 ± 0.13; in the experiment on HCT116, 0.93 ± 0.061; in the experiment on SW480 [2], 0.972 ± 0.069. In addition, the “TCF/Wnt firefly luciferase reporter signal” value was 1.02 in the experiment with DLD1 [3] and 1.07 ± 0.092 in the experiment with SW480 [4].

Regarding `CCCC(=O)Nc1ccc(OCC(O)CNC(C)C)c(C(C)=O)c1` (stereo not given), the cell viability with DLD1 [1] was 0.942 ± 0.11; with HCT116, 0.966 ± 0.019; in the experiment on SW480 [2], 0.876 ± 0.1. The “TCF/Wnt firefly luciferase reporter signal” value in the experiment on DLD1 [3] stood at 0.957 ± 0.12; in the experiment with SW480 [4], 1.01 ± 0.035.

For `COC1=CC(=O)C[C@@H](C)[C@]12Oc1c(Cl)c(OC)cc(OC)c1C2=O`, the cell viability is 0.937 ± 0.055 in the experiment on DLD1 [1], 1.02 ± 0.057 in the experiment on HCT116 and 0.865 ± 0.038 in the experiment on SW480 [2]. The “TCF/Wnt firefly luciferase reporter signal” value is 0.929 ± 0.094 in the experiment on DLD1 [3] and 0.89 ± 0.17 in the experiment on SW480 [4].

Regarding `CC(C)C[C@@H]1NC(=O)CNC1=O` [Cyclo(leucylglycyl)], the cell viability in the experiment on DLD1 [1] amounted to 0.991 ± 0.042; in the experiment on HCT116 it was 1.05 ± 0.057; in the experiment on SW480 [2], 0.949 ± 0.072. For the same molecule, the “TCF/Wnt firefly luciferase reporter signal” value with DLD1 [3] was determined as 0.956 ± 0.028; with SW480 [4], 0.935 ± 0.044.

Take `CC(=O)O[C@H]1C[C@@H](O)C(C)(C)[C@@H]2C[C@@H](OC(C)=O)[C@]3(C)[C@H](CC[C@@]4(C)[C@@H](c5ccoc5)OC(=O)[C@H]5O[C@@]534)[C@@]12C`: the cell viability in the experiment with DLD1 [1] was 1.04 ± 0.069; with HCT116 it was 0.947 ± 0.066; with SW480 [2], 0.945 ± 0.016. The “TCF/Wnt firefly luciferase reporter signal” value was 1.04 ± 0.067 with DLD1 [3] and 0.978 ± 0.011 with SW480 [4].

In the case of `CC(=O)OCC(=O)[C@@]1(O)CC[C@H]2[C@@H]3C[C@H](C)C4=CC(=O)C=C[C@]4(C)[C@H]3[C@@H](O)C[C@@]21C` [6alpha-METHYLPREDNISOLONE ACETATE], the results for the cell viability with DLD1 [1], in the experiment with HCT116 and in the experiment with SW480 [2] were 1.03 ± 0.05, 0.957 ± 0.22 and 0.994 ± 0.037, respectively. Further, the “TCF/Wnt firefly luciferase reporter signal” value came to 0.904 ± 0.15 with DLD1 [3] and 0.937 ± 0.073 in the experiment on SW480 [4].

Consider `C[C@H](CCC(=O)O)[C@H]1CC[C@H]2[C@@H]3CC[C@@H]4CCCC[C@]4(C)[C@H]3CC[C@]12C`, for which the cell viability in the experiment with DLD1 [1] amounted to 0.984 ± 0.016; with HCT116 it was 1.06 ± 0.035; in the experiment on SW480 [2], 1.06 ± 0.09. Further, the figures for the “TCF/Wnt firefly luciferase reporter signal” value with DLD1 [3] and in the experiment on SW480 [4] were 0.905 ± 0.044 and 1.03 ± 0.059, respectively.
